For eight molecules, growth results are on record in PubChem BioAssay (NCI).

Test systems include DU-145 prostate; K-562 leukemia; MALME-3M melanoma; MDA-MB-231 breast; RXF 393 renal; SF-268 CNS; SF-295 CNS; SF-539 CNS; UACC-257 melanoma; M14 melanoma; HCT-15 colon; HT29 colon; SNB-75 CNS; SNB-19 CNS; U251 CNS; PC-3 prostate; SK-MEL-5 melanoma; UACC-62 melanoma; LOX IMVI melanoma; SK-MEL-28 melanoma.
What all share (test): NCI-60 one-dose screen, 48 h (100 = growth as untreated, 0 = no growth, -100 = all killed)
Common to all, as to conditions: 10 µM unless noted

The panel holds about 83,000 compounds, 20% with a hit somewhere; the sample as a whole holds those more often.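 Percent growth is the endpoint: 0 to 100 indicates growth inhibition (40 means 60% inhibition), 0 means no net growth, and negative values indicate cell death.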 Unmarked numbers belong to inactive results. Active and inactive are the calls of the source. How the source made its calls: active means growth percent below 10; inactive means the rest.

As to `CCOC(=O)Cc1cc(Br)c(OCc2ccccc2)c(Br)c1`, the growth was 115% in the test with DU-145 prostate; 86% in the test on K-562 leukemia; 106% in the test with MALME-3M melanoma; 89.1% with MDA-MB-231 breast; 96.4% in the test with RXF 393 renal; 106% in the test with SF-268 CNS. For the same molecule, the growth is 92.3% in the test with SF-295 CNS; 106% in the test on SF-539 CNS; 99.6% in the test with UACC-257 melanoma; 99.6% in the test on M14 melanoma; 88.7% in the test with HCT-15 colon; 99% in the test on HT29 colon. In addition, the growth was 87.3% in the test on SNB-75 CNS; 97.9% with SNB-19 CNS; 90.2% in the test on U251 CNS; 84.1% in the test on PC-3 prostate; 104% in the test with SK-MEL-5 melanoma; 70.8% with UACC-62 melanoma. For the same molecule, the growth was 87.6% with LOX IMVI melanoma and 106% in the test on SK-MEL-28 melanoma.

For the molecule `O=c1c2cc(Cl)ccc2oc2ccc(OCCCCCN3CCCCC3)cc12`, the growth with DU-145 prostate is 74.6%; in the test on K-562 leukemia, 2.44% (active); with MALME-3M melanoma, 74.9%; in the test on MDA-MB-231 breast, 46.1%; with RXF 393 renal it was 60.9%; in the test with SF-268 CNS it was 73.1%. Besides, the growth in the test on SF-295 CNS was 75.5%; in the test with SF-539 CNS it was 58.3%; in the test on UACC-257 melanoma it was -26.2% (active); with M14 melanoma, -67.4% (active); with HCT-15 colon it was -14.7% (active); with HT29 colon, -27.9% (active). The growth in the test on SNB-75 CNS was 102%; in the test on SNB-19 CNS, 77.5%; in the test with U251 CNS, 46%; in the test with PC-3 prostate it was 69.1%; with SK-MEL-5 melanoma it was -26.2% (active); in the test on UACC-62 melanoma, -52.7% (active). The growth in the test on LOX IMVI melanoma is -6.06% (active); with SK-MEL-28 melanoma, 12%.

For `CN1C(=O)N(C)C2C1NN=c1s/c(=C\c3ccc(C(F)(F)F)cc3)c(=O)n12` (stereo not given), the growth in the test on DU-145 prostate is 9.33% (active); in the test on K-562 leukemia, 10.6%; in the test with MALME-3M melanoma, 56%; in the test with MDA-MB-231 breast it was 60.4%; with RXF 393 renal it was -3.65% (active); in the test on SF-268 CNS, 45.1%. Moreover, the growth in the test on SF-295 CNS was 10.4%; with SF-539 CNS, 3.31% (active); in the test on UACC-257 melanoma, 44.6%; in the test with M14 melanoma, 16%; in the test with HCT-15 colon, 24.2%; with HT29 colon, 9.64% (active). Moreover, the growth is 7.43% (active) in the test on SNB-75 CNS; 30% with SNB-19 CNS; 21.6% in the test on U251 CNS; 18.8% in the test on PC-3 prostate; 4.36% (active) in the test with SK-MEL-5 melanoma; 26.7% in the test on UACC-62 melanoma. Also, the growth in the test with LOX IMVI melanoma was 36.6%; in the test with SK-MEL-28 melanoma, 60.4%.

For `COc1cccc(-c2cc(-c3cccs3)c(C#N)c(=O)[nH]2)c1`, the growth in the test on DU-145 prostate was 108%; in the test on K-562 leukemia, 102%; in the test on MALME-3M melanoma, 110%; in the test on MDA-MB-231 breast, 106%; in the test on RXF 393 renal, 117%; in the test with SF-268 CNS, 104%. Further, the growth with SF-295 CNS was 102%; in the test on SF-539 CNS it was 101%; with UACC-257 melanoma, 115%; in the test on M14 melanoma it was 105%; in the test with HCT-15 colon, 97.8%; in the test with HT29 colon, 116%. For the same molecule, the growth is 98.4% in the test on SNB-75 CNS; 99.9% in the test with SNB-19 CNS; 100% with U251 CNS; 103% in the test on PC-3 prostate; 107% with SK-MEL-5 melanoma; 96.3% in the test with UACC-62 melanoma. The growth in the test on LOX IMVI melanoma was 99.5%; in the test with SK-MEL-28 melanoma, 115%.

With `Cc1cccc(N=NC(=S)NNc2cccc(C)c2)c1`, the growth is 122% in the test with DU-145 prostate; 105% in the test on K-562 leukemia; 108% in the test with MALME-3M melanoma; 93.5% in the test with MDA-MB-231 breast; 115% in the test on RXF 393 renal; 135% with SF-268 CNS. Moreover, the growth in the test on SF-295 CNS is 104%; in the test on SF-539 CNS it was 108%; in the test on UACC-257 melanoma it was 105%; with M14 melanoma, 108%; in the test with HCT-15 colon, 108%; in the test on HT29 colon, 97.9%. Further, the growth is 88.7% with SNB-75 CNS; 106% in the test on SNB-19 CNS; 114% in the test on U251 CNS; 102% in the test on PC-3 prostate; 108% with SK-MEL-5 melanoma; 101% in the test on UACC-62 melanoma. In addition, the growth was 105% in the test with LOX IMVI melanoma and 125% in the test with SK-MEL-28 melanoma.

Regarding `COc1cnc2c(c1)C(=O)c1c-2n(CCCNC(C)C)c(=O)c2cc(Cl)ccc12`, the growth is -78.4% (active) in the test on DU-145 prostate; -80% (active) in the test on K-562 leukemia; -73.4% (active) in the test with MALME-3M melanoma; -79.7% (active) in the test with MDA-MB-231 breast; -77.1% (active) with RXF 393 renal; -64.2% (active) with SF-268 CNS. Further, the growth was -77.3% (active) in the test with SF-295 CNS; -97.3% (active) with SF-539 CNS; 48.2% in the test with UACC-257 melanoma; -83.4% (active) with M14 melanoma; -47.2% (active) in the test with HCT-15 colon; -90.6% (active) in the test on HT29 colon. For the same molecule, the growth with SNB-75 CNS was 10.4%; in the test on SNB-19 CNS, -23.2% (active); in the test with U251 CNS, -86.6% (active); with PC-3 prostate it was -51.7% (active); with SK-MEL-5 melanoma, -81.3% (active); in the test with UACC-62 melanoma, -62.8% (active). For the same molecule, the growth in the test on LOX IMVI melanoma is -88.1% (active); with SK-MEL-28 melanoma, -89.7% (active).

With `CCN(CC)C(=O)O/N=C(/C)c1ccccc1`, the growth with DU-145 prostate is 100%; with K-562 leukemia, 102%; in the test with MALME-3M melanoma it was 130%; in the test with MDA-MB-231 breast it was 91%; in the test on RXF 393 renal, 102%; in the test on SF-268 CNS, 104%. The growth in the test on SF-295 CNS was 105%; in the test on SF-539 CNS, 88.1%; in the test on UACC-257 melanoma, 105%; with M14 melanoma, 101%; in the test on HCT-15 colon, 110%; in the test on HT29 colon, 102%. The growth is 83% in the test on SNB-75 CNS; 99.6% in the test with SNB-19 CNS; 89.7% with U251 CNS; 98.6% in the test on PC-3 prostate; 94.2% with SK-MEL-5 melanoma; 99.1% in the test on UACC-62 melanoma. The growth in the test with LOX IMVI melanoma was 91.1%; in the test with SK-MEL-28 melanoma, 97.9%.

As to `C[Si](C)(C)C(c1ccccc1)c1ccccc1`, the growth is 102% in the test with DU-145 prostate; 86.7% in the test on K-562 leukemia; 90.2% in the test with MALME-3M melanoma; 123% in the test with MDA-MB-231 breast; 126% in the test with RXF 393 renal; 104% with SF-268 CNS. For the same molecule, the growth was 109% in the test with SF-295 CNS; 111% with SF-539 CNS; 109% with UACC-257 melanoma; 108% with M14 melanoma; 91.8% with HCT-15 colon; 101% in the test with HT29 colon. The growth with SNB-75 CNS is 102%; in the test on SNB-19 CNS it was 111%; in the test on U251 CNS it was 100%; in the test on PC-3 prostate, 80.3%; in the test with SK-MEL-5 melanoma, 115%; with UACC-62 melanoma it was 108%. Also, the results for the growth in the test on LOX IMVI melanoma and in the test on SK-MEL-28 melanoma were 95.9% and 115%, respectively.
